# The whole screen tested about 5,700 compounds, of which about 85 (1%) were called active. Cut-off read from the data, not from the text of the source: active = p53-positive nuclei above about 36% (passing the limit was not always enough); inactive = the rest. What follows is part of a selection rich in actives, with near analogues and random picks from the rest. Peptide text beside a SMILES is read from it.
# How the values were obtained:
# [1] = p53 stabilisation in HPV-positive human cells, imaging, p53-positive nuclei imaging, 24 h, 48 h (AID 1508601); settings: 24/48 h
# [2] = target: Cellular tumor antigen p53 (Homo sapiens) (UniProt P04637); assay: as above; settings: 24/48 h, stronger effect = higher value
# Cellular tumor antigen p53 (Homo sapiens), sequence (P04637 whole entry, looked up): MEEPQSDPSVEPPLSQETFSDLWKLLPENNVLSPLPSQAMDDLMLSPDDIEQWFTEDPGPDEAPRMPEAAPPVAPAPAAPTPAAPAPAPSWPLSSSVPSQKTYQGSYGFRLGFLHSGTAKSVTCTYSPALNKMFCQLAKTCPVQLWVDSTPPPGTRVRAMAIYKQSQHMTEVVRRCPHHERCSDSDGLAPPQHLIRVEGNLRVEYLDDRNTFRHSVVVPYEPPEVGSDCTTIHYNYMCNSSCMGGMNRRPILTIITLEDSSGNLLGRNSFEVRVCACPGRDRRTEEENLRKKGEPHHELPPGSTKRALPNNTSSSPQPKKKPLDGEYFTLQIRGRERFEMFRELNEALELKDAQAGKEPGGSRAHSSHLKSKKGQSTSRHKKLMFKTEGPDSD
# [3] = measured here: cell number at 24 h, Library stock concentration: 3.33 mM
# [4] = measured here: cell number at 48 h, Library stock concentration: 3.33 mM
# [5] = Library stock concentration: 3.33 mM
# [6] = measured here: p53 positive nuclei at 24 h, Library stock concentration: 3.33 mM
# [7] = measured here: cell number at 24 h, concentration not given here
# [8] = measured here: cell number at 48 h, concentration not given here
# [9] = measured here: p53 positive nuclei at 24 h, concentration not given here
smiles,measurement,setting,value
COC(=O)C(Cc1ccccc1)NC(=O)C(N)CC(=O)O (stereo not drawn) (H-Asp-Phe-OMe; configuration not given here),"nuclei count, normalised",[1]; [3],101%
same,"nuclei count, normalised",[1]; [4],94.9%
same,"p53-positive nuclei, normalised",[2]; [5],-0.0669% (inactive)
same,"p53-positive nuclei, normalised",[2]; [6],-0.12%
C[C@H]1O[C@@H](O[C@H]2[C@@H](O)C[C@H](O[C@H]3[C@@H](O)C[C@H](O[C@H]4CC[C@]5(C)C6CC[C@]7(C)[C@@H](C8=CC(=O)OC8)CC[C@]7(O)C6CC[C@@H]5C4)O[C@@H]3C)O[C@@H]2C)C[C@H](O)[C@@H]1O (stereo not given in full),"nuclei count, normalised",[1]; [7],49%
same,"nuclei count, normalised",[1]; [8],31%
same,"p53-positive nuclei, normalised",[2]; concentration not given here,16.9% (inactive)
same,"p53-positive nuclei, normalised",[2]; [9],3.09%
CC(C)OC(=O)CCC/C=C\C[C@@H]1[C@@H](/C=C/[C@@H](O)CCc2ccccc2)[C@H](O)C[C@@H]1O,"nuclei count, normalised",[1]; [7],106%
same,"nuclei count, normalised",[1]; [8],105%
same,"p53-positive nuclei, normalised",[2]; concentration not given here,0.0477% (inactive)
same,"p53-positive nuclei, normalised",[2]; [9],-0.0131%
CCN(CC)C(=O)[C@]1(c2ccccc2)CC1CN (stereo not given in full),"nuclei count, normalised",[1]; [3],107%
same,"nuclei count, normalised",[1]; [4],99.9%
same,"p53-positive nuclei, normalised",[2]; [5],-0.0572% (inactive)
same,"p53-positive nuclei, normalised",[2]; [6],-0.236%
COc1cccc(CN2CCN(c3ccc4cccc(OC)c4n3)CC2)c1,"nuclei count, normalised",[1]; [7],109%
same,"nuclei count, normalised",[1]; [8],114%
same,"p53-positive nuclei, normalised",[2]; concentration not given here,0.13% (inactive)
same,"p53-positive nuclei, normalised",[2]; [9],0.279%
O=C(O)CCC/C=C\C[C@@H]1[C@@H](/C=C/[C@H](O)CCc2ccccc2)[C@H](O)C[C@@H]1O,"nuclei count, normalised",[1]; [7],107%
same,"nuclei count, normalised",[1]; [8],108%
same,"p53-positive nuclei, normalised",[2]; concentration not given here,-0.104% (inactive)
same,"p53-positive nuclei, normalised",[2]; [9],-0.0183%
O=C(O)CCCC=CCC1C(O)CC(O)C1C=CC(O)COc1cccc(Cl)c1 (stereo not given),"nuclei count, normalised","[1]; measured here: cell number at 24 h, Library stock concentration: 80 uM",91.3%
same,"nuclei count, normalised","[1]; measured here: cell number at 24 h, Library stock concentration: 400 uM",83%
same,"nuclei count, normalised","[1]; measured here: cell number at 24 h, Library stock concentration: 2 mM",71%
same,"nuclei count, normalised","[1]; measured here: cell number at 24 h, Library stock concentration: 10 mM",62.6%
same,"nuclei count, normalised","[1]; measured here: cell number at 48 h, Library stock concentration: 80 uM",91.4%
same,"nuclei count, normalised","[1]; measured here: cell number at 48 h, Library stock concentration: 400 uM",86.3%
same,"nuclei count, normalised","[1]; measured here: cell number at 48 h, Library stock concentration: 2 mM",76.4%
same,"nuclei count, normalised","[1]; measured here: cell number at 48 h, Library stock concentration: 10 mM",62.3%
same,"p53-positive nuclei, normalised",[2]; Library stock concentration: 80 uM,-0.163% (inactive)
same,"p53-positive nuclei, normalised",[2]; Library stock concentration: 400 uM,-0.108% (inactive)
same,"p53-positive nuclei, normalised",[2]; Library stock concentration: 2 mM,0.08% (inactive)
same,"p53-positive nuclei, normalised",[2]; Library stock concentration: 10 mM,0.269% (inactive)
same,"p53-positive nuclei, normalised","[2]; measured here: p53 positive nuclei at 24 h, Library stock concentration: 80 uM",0.18%
same,"p53-positive nuclei, normalised","[2]; measured here: p53 positive nuclei at 24 h, Library stock concentration: 400 uM",0.0351%
same,"p53-positive nuclei, normalised","[2]; measured here: p53 positive nuclei at 24 h, Library stock concentration: 2 mM",0.0627%
same,"p53-positive nuclei, normalised","[2]; measured here: p53 positive nuclei at 24 h, Library stock concentration: 10 mM",-0.0194%
